In the library only some 1.3% were active in any assay of this set; here they are far more common.
mIDH1 inhibitor: qHTS for Inhibitors of mutant isocitrate dehydrogenase 1 (IDH1): qHTS | IDH1-R132H enzyme, NADPH consumption, diaphorase/resazurin fluorescence | hit rate 0.093% among 390,000 | Isocitrate dehydrogenase [NADP] cytoplasmic (Homo sapiens), O75874 | Potency, µM (top dose mostly 76.6 µM), for the others: at the highest dose activity change, negative = inhibition, hits mostly inhibitors | AID 602179, 2012; further: nearly all actives have a fitted effect of over 65% in size
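IDH1-R132H (0.5 ug/mL dispensed) in pH 7.5 Tris buffer was preincubated 30 min with compound, then given a substrate mix of 0.016 mM NADPH and 2 mM alpha-KG for 80 min at room temperature; remaining NADPH was read by diaphorase/resazurin fluorescence.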
GALK inh: qHTS Assay for Inhibitors of Human Galactokinase (GALK); AID 1868, 2009; Purified GALK, Kinase-Glo residual ATP luminescence; Potency, µM (doses to about 57.5 µM), inactives show top-dose activity change, negative = inhibition, hits mostly inhibitors; hit rate 0.007% among 270,000
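Galactose (100 uM) and ATP (35 uM) were turned over by 5 nM GALK for 1 h at RT. Kinase-Glo Plus then converted the remaining ATP into a luminescent signal.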
TrxR1 substrate: qHTS Assay for Substrates of Mammalian Selenoprotein Thioredoxin Reductase 1 (TrxR1): qHTS; Thioredoxin reductase 1, cytoplasmic (Rattus norvegicus), O89049; purified TrxR1 substrate turnover, NADPH consumption readout; Potency, µM (titrated, usually from 114 µM), inactives show top-dose activity change, negative = substrate turnover; hit rate 0.01% among 390,000; further: nearly all actives have a fitted effect of over 50% in size
Target sequence (O89049 whole entry, looked up): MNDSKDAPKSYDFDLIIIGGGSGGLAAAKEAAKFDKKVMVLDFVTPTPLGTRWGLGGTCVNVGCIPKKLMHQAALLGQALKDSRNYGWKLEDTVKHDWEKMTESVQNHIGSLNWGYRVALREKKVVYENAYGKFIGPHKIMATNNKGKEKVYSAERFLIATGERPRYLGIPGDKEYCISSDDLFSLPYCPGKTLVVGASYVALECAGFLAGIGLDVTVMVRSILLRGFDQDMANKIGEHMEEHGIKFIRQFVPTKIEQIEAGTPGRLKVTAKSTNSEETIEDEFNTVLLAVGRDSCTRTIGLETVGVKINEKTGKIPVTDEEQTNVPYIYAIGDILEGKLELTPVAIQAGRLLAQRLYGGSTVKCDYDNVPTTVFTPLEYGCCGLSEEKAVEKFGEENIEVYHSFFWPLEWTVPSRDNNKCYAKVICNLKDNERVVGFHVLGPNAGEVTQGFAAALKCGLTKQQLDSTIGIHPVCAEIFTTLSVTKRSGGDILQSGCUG
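Rat TrxR1, dispensed at 90 nM, was prereduced with 400 uM NADPH (final) for 5 min at ~22 deg C, then incubated with compound 15 min before 400 uM selenite. A first-read NADPH fluorescence drop versus no-compound background flagged substrates.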
rTrxR1 inhibitor: qHTS Assay for Inhibitors of Mammalian Selenoprotein Thioredoxin Reductase 1 (TrxR1): qHTS; Thioredoxin reductase 1, cytoplasmic (Rattus norvegicus), O89049; recombinant rTrxR1, NADPH fluorescence consumption, selenite substrate; Potency, µM (series often up to 114 µM), inactives show top-dose activity change, negative = inhibition, actives largely listed as inhibitors; hit rate 1% among 390,000; AID 588453, 2011; further: nearly all actives have a fitted effect of over 65% in size
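Rat TrxR1 (90 nM in the dispensed reagent) was pre-reduced with 400 uM NADPH for 5 min at room temperature, then incubated with compound for 15 min. After 400 uM selenite was added, NADPH fluorescence (Ex 340/Em 450 nm) was followed for 8 min.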
Apoferritin bind: qHTS Assay for Identification of Novel General Anesthetics; apoferritin/1-aminoanthracene competitive binding, fluorescence; Potency, µM (top dose mostly 77.5 µM), for the others: at the highest dose activity change, negative = displacement, hits mostly inhibitors; hit rate 0.074% among 350,000; further: nearly all actives have a fitted effect of over 20% in size
Target sequence (P02791 2-175 limits assumed): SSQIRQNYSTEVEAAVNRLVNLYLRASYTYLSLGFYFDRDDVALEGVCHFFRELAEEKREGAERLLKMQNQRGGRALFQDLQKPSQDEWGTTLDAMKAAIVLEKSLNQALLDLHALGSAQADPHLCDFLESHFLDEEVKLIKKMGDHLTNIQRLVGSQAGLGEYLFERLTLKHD
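Steps: apoferritin (10 uM) was premixed with half-saturated 1-AMA in PBS, compounds were pin-transferred, plates stood 10 min at room temperature, fluorescence was read at 380/535 nm, and curves were fitted with a Hill equation.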
PKM2 act: qHTS Assay for Activators of Human Muscle isoform 2 Pyruvate Kinase | Potency, µM (titrated, usually from 57.5 µM), without a hit: at the highest dose activation, most hits filed as activators | Pyruvate kinase PKM (Homo sapiens), P14618 | purified PKM2, Kinase-Glo ATP luminescence, activation; response scale: 0% is enzyme alone, no compound | hit rate 0.34% among 260,000; further: nearly all actives have a fitted effect of over 55% in size
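Purified hPK-M2 (>95%) run at intermediate activity with 0.1 mM ADP and 0.5 mM PEP in 50 mM imidazole pH 7.2, KCl, MgCl2; 1 h room temperature. ATP formed read by Kinase-Glo luminescence; normalized to uninhibited and no-enzyme controls.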
The depositor's hits bear a star; ? = inconclusive; · = not tested or not shown; [ ] = dose if it differs, or a comment. The call rests on the fitted dose curve; in most records, active means well fitted curve in the direction sought with a large enough effect; inconclusive means small, poorly fitted or top-dose-only effect, or another doubt; inactive means no such curve, though single readings can be large; an effect the other way counts as inactive or inconclusive. On the % scale 0 is the no-effect control and ±100 the full control effect; potency means the concentration at half of the fitted maximal effect.

SMILES | mIDH1 inhibitor | GALK inh | TrxR1 substrate | rTrxR1 inhibitor | Apoferritin bind | PKM2 act
CCOc1ccc(C(=O)c2cn(CC(=O)Nc3ccc(F)c(F)c3)c3cc4c(cc3c2=O)OCCO4)cc1 | 12% | · | -5% | -9% | -18% | ·
CCOCCCNC(=O)Cn1nc(CC)n2c(cc3c(OC)cccc32)c1=O | -14% | · | 58% | 3% | -5% | ·
O=S(=O)(C/C(=C/CO)S(=O)(=O)c1ccccc1)c1ccccc1 | 5% | 0% | 10% | 2.2µM* | -10% | 5%
Cc1cc(C)c(S(=O)(=O)NCC2CCC(C(=O)NCCc3ccccc3)CC2)c(C)c1 (configuration not stated) | -8% | · | -4%[57.1 µM] | 12%[57.1 µM] | -1% | ·
CCCC(=O)OCCNc1cc(SCc2ccco2)c2nonc2c1[N+](=O)[O-] | 2% | 1% | -16% | 4µM* | ? | ?
Cc1ccc(N2C(=O)CC3(CC4C=CC3C4)C2=O)cc1 (configuration not stated) | 3% | -3% | -6% | 0% | 7.9µM* | -8%
Cc1ccc(NC(=O)c2sc(-n3nc(C)c(Cc4ccc5c(c4)OCO5)c3C)nc2C)cc1C | -6% | · | -1% | 16% | -10% | ·
O=[N+]([O-])C(/C=C(\Cl)[N+](=O)[O-])=C1N(Cc2ccc(Cl)nc2)CCN1Cc1ccc(Cl)nc1 | 13% | -6% | -10% | 1.8µM* | -16% | 5%
Cc1ccc(S(=O)(=O)N2CCN(C(=O)CSc3ccc(Cl)cc3)CC2)cc1 | -3% | 12% | -7%[57.1 µM] | -5%[57.1 µM] | 4% | 14µM*
Cc1ccc(-c2nn(-c3cccc(F)c3)cc2CN(Cc2nccn2C)C(C)C)o1 | 5% | 9% | 19% | -62% | -14% | ?
COc1ccc(-n2c(=O)c3ccccc3n(CC(=O)NCCc3ccccc3)c2=O)c(OC)c1 | -2% | · | -5% | 19% | -7% | ·
O=C(CCl)N1c2ccccc2OCC1c1ccccc1 (configuration not stated) | -1% | -4% | 5% | 2.2µM* | -19% | -1%
CCN(CC)c1ccc(/C=C/c2ccncc2)cc1 | · | · | -27% | ? | · | ·
CC[N+]1(C)CCC(O)(c2ccc(OC)cc2)C(C(=O)c2ccc(OC)cc2)C1 (configuration not stated) | -1% | · | 4% | 0.71µM* | · | ·
CCCn1c2ccccc2c2cnn(CC(=O)N(C)c3ccc(F)cc3)c(=O)c21 | -1% | · | 7% | 0% | -5% | ·
c1ccc(N/N=C(\Cc2nc3ccccc3[nH]2)c2ccccc2)cc1 | 1% | 0% | -9% | -18% | -11% | 5%
COc1ccc(OCc2nnc3n2N=C(c2ccc(OC)cc2)CS3)cc1 | 2% | 2% | 5%[57.1 µM] | 9%[57.1 µM] | 8.9µM* | 2%
CCCCNC(=O)CS(=O)Cc1nc(-c2cccc(Cl)c2)oc1C (configuration not stated) | -6% | 0% | 8%[57.1 µM] | 14µM* | -21% | -1%
CCCn1c(C)cc(/C=C(\C#N)C(=O)OCC(=O)Nc2ccc(OC)c(Cl)c2)c1C | 1% | 3% | 13% | 79µM* | 55% | 5%
NC(=O)c1ccc(NC(=O)COC(=O)CC2CC3CCC2C3)cc1 (configuration not stated) | 3% | · | -7% | -12% | · | ·
C=CCOC(=O)C1=C(C)N=c2s/c(=C3\C(=O)N(CC(=O)O)c4ccccc43)c(=O)n2C1c1ccc(OC)cc1 (configuration not stated) | 6% | -7% | -11% | 35µM* | -15% | ?
O=C(CN(Cc1ccc(Br)cc1)S(=O)(=O)c1ccccc1)NCc1cccnc1 | 17% | 7% | -7% | -10% | -9% | 0%
CCCn1nc(C(=O)Oc2ccc3c(C)cc(=O)oc3c2)c2ccccc2c1=O | 3% | 2% | 702% | 50µM* | 184% | 3%
Cc1ccccc1NC(=O)c1nc(S(C)(=O)=O)ncc1N(Cc1ccco1)Cc1sccc1C | -9% | · | 1% | -4% | -24% | ·
CC(C)(C)NC(=O)C(c1ccc(Cl)cc1)N(Cc1ccco1)C(=O)CCl (configuration not stated) | 2% | 0% | 4% | 13µM* | -8% | -5%
SMILES | mIDH1 inhibitor | GALK inh | TrxR1 substrate | rTrxR1 inhibitor | Apoferritin bind | PKM2 act
Cc1cc(N2CCCC2)nc2ccc(NC(=S)NCCCOC(C)C)cc12 | -2% | 7% | 6% | 45µM* | -14% | 0%
Cc1noc(NS(=O)(=O)c2ccc(NC(=O)c3ccoc3C)cc2)c1C | -2% | 0% | -6% | 28µM* | -11% | 12%
Cc1ccccc1CS(=O)(=O)c1ncc(Cl)c(C(=O)Nc2ccc(F)cc2)n1 | -4% | 3% | -3% | 0% | -6% | ·
N#C/C(=C/c1ccco1)C(N)=S | 12% | 2% | -5% | -4% | -6% | -2%
COc1cc2nc(N3CCN(C)CC3)nc(NC3CCN(Cc4ccccc4)CC3)c2cc1OC | · | · | 18% | -9% | · | ·
COc1ccc2c(C)c(CC(=O)N3CCN(C(=O)C4COc5ccccc5O4)CC3)c(=O)oc2c1C (configuration not stated) | 0% | -1% | 132%[57.1 µM] | 12%[57.1 µM] | -1% | -3%
CCOc1ccccc1NC(=O)c1nc(S(=O)(=O)Cc2ccccc2F)ncc1Cl | · | · | 10% | ? | · | ·
Cc1ccc(C(=O)Sc2cccccc2=O)cc1 | -4% | · | 3%[57.1 µM] | 0.63µM* | 7% | ·
COCC(C)NC(=O)c1noc2c1CCc1cc(OC)ccc1-2 (configuration not stated) | 23% | -2% | 0% | 10µM* | -11% | -7%
CCC1CCCCN1C(=O)CSc1nc2ncccc2[nH]1 (configuration not stated) | 5% | 8% | -2% | 50µM* | -9% | ·
Cc1cc(O)c(C(=O)/C=C/c2ccc(Cl)cc2)c(=O)o1 | -4% | -4% | 1%[57.1 µM] | -20%[57.1 µM] | -2% | ·
CCOc1ccc(C(=O)NCC(c2ccc3c(c2)OCO3)N2CCN(c3ccccc3F)CC2)cc1 (configuration not stated) | 8% | · | 8%[57.1 µM] | 34%[57.1 µM] | 1% | ·
CS(=O)(=O)c1ccc(Sc2nc3ccccc3s2)c([N+](=O)[O-])c1 | 3% | -3% | -4% | 40µM* | 7% | -4%
CN1CC=C2C(C#N)=C(N)C(C#N)(C#N)C(CCc3ccccc3)C2C1 (configuration not stated) | 41µM* | 0% | 101% | ? | 29% | 5%

Screens from PubChem BioAssay.
